According to PubChem BioAssay (NCI):
About 83,000 compounds went through this panel and 20% of them were active in at least one assay; those are over-represented in the sample as a whole.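 How to read the values: 0–100, growth inhibition (40 = 60% inhibited); 0, no net growth; -100 to 0, cell death (-40 = 40% of starting cells died; -100 = all dead).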 Active and inactive are the calls of the source. How the source made its calls: active means growth percent below 10; inactive means the rest.

What follows are molecules tested on HL-60(TB) leukemia (assay: NCI-60 one-dose screen, 48 h (100 = growth as untreated, 0 = no growth, -100 = all killed)). Conditions: 10 µM unless noted.

| SMILES | growth |
| --- | --- |
| COc1cc(NC(C)CCCNC(=O)CCC(=O)NCCCNCCCCCCCCCCNCCCNC(=O)CCC(=O)NCCCC(C)Nc2cc(OC)cc3cccnc23)c2ncccc2c1 (stereo not given) | 58.2% [8 µM] (inactive) |
| COc1ccccc1NC(=O)OCC12COCN1COC2 | 102% (inactive) |
| c1ccc(-c2nc3sc(C(c4ccccc4)c4ccccc4)nn3c2-c2ccccc2)cc1 | 112% (inactive) |
| Cc1ccc2nc(Cl)c(-c3nc4ccccc4o3)cc2c1 | 94.4% (inactive) |
| COc1cc(C(=O)/C=C/c2c(-c3ccc(F)cc3)nc3sccn23)cc(OC)c1OC | 32% (inactive) |
| CCCC[P+](c1ccccc1)(c1ccccc1)c1ccccc1 | 16.3% (inactive) |
| COc1cccc(NC(=O)Nc2ccc(Nc3ncnc4[nH]c(C)c(C)c34)cc2)c1 | 104% (inactive) |
| O=C(OC1CCCC1)c1ccccc1Cl | 99.2% (inactive) |
| CC(=O)c1cc2c(N)c(C(=O)Nc3cccc(F)c3C)sc2nc1C | 57.1% (inactive) |
| Nc1nc(N)c2cc(Sc3cccc(C(F)(F)F)c3)ccc2n1 | 24.6% (inactive) |
| CC(Sc1nc2ccccc2c(=O)n1CCc1ccc(S(N)(=O)=O)cc1)C(=O)Nc1ccc(Cl)cc1 (stereo not given) | 86.2% (inactive) |
| C/C(=N/Nc1nc2ccccc2n1C)c1ccccn1 | -19% (active) |
| O=C1Nc2ccc(Cl)cc2/C1=N/N=C/c1c[nH]c2ccccc12 | 95.5% (inactive) |
| COc1ccc(NC(=O)Cn2c(=O)sc3c(-c4ccc(Cl)cc4)cc(-c4ccc(Cl)cc4)nc32)cc1 | 80% (inactive) |
| COc1ccc(/C=N\N2CCOCC2)cc1OC1CCCC1 | 104% (inactive) |
